Shown is part of a subset that was picked to be rich in hits.
NPR1 antag – human Npr1 receptor antagonism | HEK293 hNpr1 GloSensor cGMP, ANP-stimulated luminescence | Potency, µM (highest dose often 46.3 µM), without a hit: at the highest dose activity change, negative = inhibition, usual class: inhibitors | P16066 | 76,000 compounds, 1.6% hits; further: on the % scale 0 is the no-effect control and ±100 the full control effect; nearly all actives have a fitted effect of over 60% in size
Target sequence (P16066 whole entry, looked up): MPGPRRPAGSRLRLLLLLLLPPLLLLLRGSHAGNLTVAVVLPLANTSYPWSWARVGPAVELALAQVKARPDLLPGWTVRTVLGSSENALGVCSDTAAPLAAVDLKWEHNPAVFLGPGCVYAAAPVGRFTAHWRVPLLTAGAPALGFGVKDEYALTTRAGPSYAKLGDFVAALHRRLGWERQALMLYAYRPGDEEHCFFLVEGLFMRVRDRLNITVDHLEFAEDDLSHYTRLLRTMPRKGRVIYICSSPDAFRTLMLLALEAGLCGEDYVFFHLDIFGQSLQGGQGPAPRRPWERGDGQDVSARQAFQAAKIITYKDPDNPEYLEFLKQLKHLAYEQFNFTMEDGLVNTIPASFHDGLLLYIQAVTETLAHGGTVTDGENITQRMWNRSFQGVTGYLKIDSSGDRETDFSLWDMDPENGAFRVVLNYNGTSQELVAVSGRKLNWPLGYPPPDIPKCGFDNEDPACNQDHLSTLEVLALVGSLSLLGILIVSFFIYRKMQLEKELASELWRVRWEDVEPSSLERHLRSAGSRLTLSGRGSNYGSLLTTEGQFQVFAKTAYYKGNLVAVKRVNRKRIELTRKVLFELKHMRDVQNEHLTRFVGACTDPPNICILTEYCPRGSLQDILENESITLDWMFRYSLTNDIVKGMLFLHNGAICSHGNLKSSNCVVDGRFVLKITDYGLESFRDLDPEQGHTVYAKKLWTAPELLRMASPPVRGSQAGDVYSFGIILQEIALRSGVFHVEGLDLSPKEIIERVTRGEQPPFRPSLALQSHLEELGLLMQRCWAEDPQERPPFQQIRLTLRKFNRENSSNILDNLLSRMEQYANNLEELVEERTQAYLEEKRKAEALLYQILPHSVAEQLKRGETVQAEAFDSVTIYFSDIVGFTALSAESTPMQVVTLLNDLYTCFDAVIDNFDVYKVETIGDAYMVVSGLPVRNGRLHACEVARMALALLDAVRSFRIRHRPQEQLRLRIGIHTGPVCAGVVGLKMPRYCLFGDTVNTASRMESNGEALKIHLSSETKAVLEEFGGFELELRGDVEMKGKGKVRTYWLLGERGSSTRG
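Compound pre-incubated 30 min at room temperature on GloSensor-loaded HEK293 cells stably carrying hNpr1 and the pGS-40F cGMP biosensor. Stimulation uses hNppA at 0.1 nM final; luminescence is taken at baseline and 20 min post-agonist.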
GPT2 inhibitor – blocks human glutamate pyruvate transaminase 2; Q8TD30; Recombinant GPT2, coupled pyruvate oxidase/HRP Amplex Red fluorescence; Potency, µM (series often up to 57.7 µM), without a hit: at the highest dose activity change, negative = inhibition, actives largely listed as inhibitors; 100,000 compounds, 0.25% hits; active means well fitted inhibition curve with a large enough effect; inconclusive means small, poorly fitted or top-dose-only effect; further: on the % scale 0 is the no-effect control and ±100 the full control effect; nearly all actives have a fitted effect of over 60% in size
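Fluorescence of coupled pyruvate oxidase/HRP/Amplex Red system (50uM Amplex, 30 min, dark) reports pyruvate formed by GPT2. Enzyme reaction: 10ng/uL GPT2, 2mM L-alanine, 250uM a-KG, 30 min room temperature, pH 7.5; 50uM AOA control.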
NPR1 antag cnf – confirmation of human Npr1 natriuretic peptide receptor antagonists | shares compounds with NPR1 antag | HEK293 hNpr1 cGMP GloSensor luminescence, ANP-stimulated | Potency, µM (series often up to 57.6 µM), for inactives: at the highest dose activity change, negative = inhibition, actives largely listed as inhibitors | 1,400 compounds, 76% hits; further: nearly all actives have a fitted effect of over 70% in size
Npr2 selectivity – hNpr2 antagonism, selectivity versus Npr1 | shares compounds with NPR1 antag | HEK293 hNpr2 GloSensor cGMP luminescence, CNP-stimulated | Potency, µM (top dose mostly 57.6 µM), for the others: top-dose activity change, negative = inhibition, hits mostly inhibitors | 1,400 compounds, 67% hits | AID 1347046; further: nearly all actives have a fitted effect of over 70% in size
FLuc inh counter – inhibits firefly luciferase, false Npr1 antagonist flag | purified FLuc enzyme, luminescence, Km substrate | shares compounds with NPR1 antag | AID 1347047 | Potency, µM (series often up to 57.6 µM), without a hit: at the highest dose activity change, negative = inhibition, actives largely listed as inhibitors | 1,400 compounds, 0.7% hits; active means well fitted inhibition curve with a large enough effect; inconclusive means small, poorly fitted or top-dose-only effect; further: 0% is about no effect
GloSensor cGMP – reduces cGMP signal in GloSensor control cells; 1,400 compounds, 69% hits; shares compounds with NPR1 antag; Potency, µM (highest dose often 57.6 µM), inactives show top-dose activity change, negative = inhibition, actives largely listed as inhibitors; HEK293 GloSensor cGMP, SNP-stimulated, luminescence; further: on the % scale 0 is the no-effect control and ±100 the full control effect; nearly all actives have a fitted effect of over 70% in size
* hit, by the source's call; i = inactive; ? = inconclusive; . = not tested or not shown; [ ] = another dose, or the depositor's remark. Unless noted, the call rests on the fitted dose curve. Potency means the concentration at half of the fitted maximal effect.

SMILES	NPR1 antag	GPT2 inhibitor	NPR1 antag cnf	Npr2 selectivity	FLuc inh counter	GloSensor cGMP
COc1ccc(OC)c(S(=O)(=O)N[C@H]2CO[C@H]3[C@@H]2OC[C@H]3OC(=O)Nc2ccc(Oc3ccccc3)cc2)c1	8.9µM*	-12%	11µM*	14µM*	-7%	9.7µM*
FC(F)(F)c1ccc(O[C@H]2COCCN(c3nc4ccccc4o3)C2)nc1	35µM*	3%[88.5 µM]	40µM*	35µM*	0%[86.2 µM]	35µM*
COc1cccc(CNC(=O)Cn2c(=O)c(-c3noc(C)n3)c3n(c2=O)CCCCC3)c1	3%	i	.	.	.	.
O=C(NCCCc1ccccc1F)[C@H]1CCC[C@@H](O)C1	0%	-2%	.	.	.	.
CNC(=O)CCn1ncc2cc(OCc3ccccc3-c3cccc(C)c3)ccc21	-26%[70.6 µM]	?	.	.	.	.
COCC(=O)N[C@H]1C[C@@H](c2nc(-c3ccc4c(c3)OCO4)no2)N(C)C1	0%[70.6 µM]	-34%[88.5 µM]	.	.	.	.
Cc1cccc(-n2nc(-c3c(C)nc4scc(CC(=O)N5CCCC5)n4c3=O)cc2C)c1C	1%	-17%	.	.	.	.
COc1ccc(-c2cn3c(n2)CO[C@@H](CNS(C)(=O)=O)C3)cc1	-1%[70.6 µM]	0%[88.5 µM]	.	.	.	.
COc1ccc2ccc(OCc3nc(C(=O)N(C)CC4CCCO4)co3)cc2c1 (stereo not drawn)	-28%	i	.	.	.	.
O=C(c1ccncc1)N1CC2CCC(C1)N2Cc1ccc(-c2cccs2)cc1	.	-3%	4.3µM*	5.4µM*	5%	4.3µM*
COCC(=O)Nc1ccc(-c2noc([C@@H]3CCCN3CC(C)(C)C)n2)cn1	-21%[70.6 µM]	-9%[88.5 µM]	.	.	.	.
CC(C)S(=O)(=O)N1CC(Oc2ccc(-c3noc(-c4cccnc4)n3)cc2)C1	1.4µM*	-11%	22µM*	?	-14%	22µM*
COc1cc(NC(=O)O[C@@H]2CC[C@]3(C)C(CC[C@@H](O)[C@H]3CC(=O)N3CCCCC3)[C@]2(C)CO)cc(OC)c1OC (stereo partly drawn)	3%	i	.	.	.	.
CCc1ccc(NC(=O)N2CCC(Oc3ncccc3C(=O)N3CCOCC3)C2)cc1 (stereo not drawn)	1%	?	.	.	.	.
CCn1cc(C(=O)NC(C)C(=O)Nc2ccc(C)cc2F)c(C)n1 (stereo not drawn)	2%	-2%[11.5 µM]	.	.	.	.
O=C(c1cccc2[nH]ccc12)N1CCC2(CC1)N=C(c1ccc(Cl)cc1)NO2	11µM*	0%	19µM*	22µM*	-16%	17µM*
CCn1cc(C(=O)N2C[C@@H](COc3ccccc3)[C@H](C(N)=O)C2)cn1	-4%	-24%	.	.	.	.
COc1ccc(NC(=O)N2CCCC2c2nncn2C2CCCC2)c(OC)c1 (stereo not drawn)	1%	-13%	.	.	.	.
O=C(Cn1ccn2nc3c(c2c1=O)CCCC3)NC1CCCC1	0%	i	.	.	.	.
O=C(O)c1cc(Br)cc(S(=O)(=O)NCc2ccccn2)c1	6%	i	.	.	.	.
COC(=O)[C@@H]1Cc2ncn(Cc3ccc(Cl)cc3)c2CN1C(=O)c1ccc(C#N)cc1	4%[70.6 µM]	-6%[88.5 µM]	.	.	.	.
Cc1cc(Cl)ccc1OCC(=O)N1CCC2(CC1)CC(O)CCO2 (stereo not drawn)	-1%	i	.	.	.	.
O=C(/C=C/c1ccc(O)c(O)c1)O[C@@H]1[C@@H](O)[C@H](OC2CCCCC2O)O[C@H](CO)[C@H]1O (stereo partly drawn)	.	1%[27.3 µM]	.	.	.	.
COc1ncccc1CN(Cc1cccnc1OC)C[C@H]1COCc2nc3ccc(C)cc3n21	-17%	-18%	.	.	.	.
COc1ccc(C(=O)N2CCC3(CC2)N=C(c2ccc(Cl)cc2)NO3)cc1F	10µM*	i	19µM*	19µM*	-5%	22µM*
SMILES	NPR1 antag	GPT2 inhibitor	NPR1 antag cnf	Npr2 selectivity	FLuc inh counter	GloSensor cGMP
Cc1ccc(CNC(=O)CCC2CCN(S(=O)(=O)c3ccccc3)CC2)cc1	-24%	-2%	-17%	-11%	3%	-13%
COc1ccc2c(c1)nc1n2[C@@H](CNCc2ccc3c(c2)OCO3)COC1	?	-38%[88.5 µM]	.	.	.	.
CC(Oc1ccccc1)C(=O)N1CCC(n2cc(-c3nc(-c4ccccc4)no3)nn2)CC1 (stereo not drawn)	18µM*	-7%	24µM*	22µM*	-24%	24µM*
CCc1cc(=O)n(CC(=O)N2CCN(c3ccc(OC)cc3)CC2)c(-c2ccccc2)n1	5%	-28%	.	.	.	.
CNC(=O)c1cnc2c(c1)N(C(=O)Cc1ccc(C(C)C)cc1)CCC2	-15%[70.6 µM]	?	.	.	.	.
O=C(c1ccc(F)cc1)N1CCC2(CC1)CC(N(Cc1ccccc1)C1CC1)CCO2 (stereo not drawn)	-21%	i	.	.	.	.
O=C(c1ccccc1-c1ccccc1F)N1CCCC(CO)(Cc2ccccc2F)C1 (stereo not drawn)	4%	3%	.	.	.	.
CCOc1ncccc1C(=O)N1CCc2[nH]nc(-c3cccc(F)c3)c2C1	-10%	?	.	.	.	.
O=C(NCCCn1ccnc1)c1nc(-c2ccccc2)cc2[nH]ccc12	?	2%[88.5 µM]	?	?	3%[86.2 µM]	-19%[86.2 µM]
COc1ccc(NC(=O)N2CCc3c(C(=O)NCCCN(C)C)cccc32)cc1	-1%	-3%	.	.	.	.
Cc1ccc(-c2ccc3nnc(CNC(=O)C4CCCC4)n3n2)cc1C	2%	i	.	.	.	.
CCN1CCN(Cc2ccc(NC(=O)Nc3ccc(Oc4cc(NC)ncn4)cc3)cc2C(F)(F)F)CC1	.	i	.	.	.	.
CCN(Cc1noc(C2CCC2)n1)C(=O)C(C)Oc1ccc2ccccc2c1 (stereo not drawn)	11µM*	-8%	19µM*	22µM*	-1%	14µM*
COC[C@H]1CCCN1Cc1nc(C2(O)CCN(C(C)C)CC2)cs1	2%[70.6 µM]	2%[88.5 µM]	.	.	.	.
CC(=O)N1C[C@@H]2CCCN3CCC[C@@H]([C@H]23)[C@H]1CCCC(=O)NCCC(C)C	7%	-29%	.	.	.	.
O=C(N1CCCC1)N1C2CCC1CN(c1ccc(C(F)(F)F)cc1)C2	.	-1%	.	.	.	.
CNC(=O)[C@@H]1CN(C(=O)c2ccc(Cl)cc2OC)C[C@H]1c1nc(C)no1	3%	i	.	.	.	.
Cc1nn2c(c1-c1ccccc1[S+](C)(=O)[O-])N(C(=O)COc1ccccc1)CCC2	-1%[70.6 µM]	i	.	.	.	.
COc1ccc(C2Cn3nnc(C(=O)N4CCN(C(=O)c5cccc(C)c5)CC4)c3CO2)cc1 (stereo not drawn)	14µM*	3%	19µM*	22µM*	5%	14µM*
Cc1ccc(S(=O)(=O)N[C@H]2CO[C@H]3[C@@H]2OC[C@H]3O)cc1	1%[70.6 µM]	i	.	.	.	.
CC1=NS(=O)(=O)N(C)C=C1C(=O)OCc1nc(C)no1	3%	-8%	.	.	.	.

Screens deposited in PubChem by National Center for Advancing Translational Sciences (NCATS).
